# Bioassay records from PubChem BioAssay.
# Rows were chosen to be rich in hits. Some 4.7% of all compounds tested hit in one or more screens of this group.
# LMP1 NFkB inh: EBV LMP1-driven NF-kappaB luciferase reporter inhibitors, primary screen, cell-based, luminescence, single point; hit rate 0.69% among 350,000; LMP1-induced NF-kappaB luciferase reporter cells; inhibition, % at 12.5 µM; AID 504558, 2011; in the data active = inhibition above about 41%; inconclusive = no clear call, values can overlap the other calls;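 also: 0% = neutral control wells and 100% = reference inhibitor control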
# TROY NFkB inh: inhibitors of TROY-driven NF-kB signaling, primary screen, Q293 LMP1-TROYcd cells, NF-kB luciferase, uHTS | hit rate 0.98% among 360,000 | inhibition, % at 10 µM | Q293 LMP1-TROYcd NF-kB luciferase reporter, 4 h;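 active = compounds whose plate-normalised and pattern-corrected inhibition of the luciferase reporter signal at the single screening dose is 50% or more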
# HSP90 refold inh: HSP90 inhibitors, primary screen, cell lysate, luminescence; Heat shock protein HSP 90 (rabbit reticulocyte lysate; luciferase refolding); AID 1789, 2009; inhibition, % at 5.6 µM; hit rate 0.91% among 290,000; Rabbit reticulocyte lysate, luciferase refolding luminescence, 3 h;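 active = inhibition above the screen-wide mean plus 3 SD, computed separately per campaign, cut at about 16% in these data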;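 also: 0% = DMSO wells and 100% = 60 µM geldanamycin wells; inhibitors lower the luminescence because luciferase stays unfolded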
# HSF1 inhib: HSF1 inhibitors in luciferase reporter cells, primary screen, cell-based, NIH3T3, luminescence | AID 2098, 2009 | activity change, negative = inhibition, % at 7.5 µM (by protocol) | NIH3T3-HGL HSE-luciferase, MG132-induced, luminescence 8 h; active compounds read low | hit rate 0.77% among 300,000;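 active = more than half of replicate wells show activity change below -50%, luminescence cut by over half; inconclusive = some wells, but at most half, below -50%; inactive = no replicate well below -50%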;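 also: luciferase reports HSF-1 transcriptional activity via heat shock element; 0% = median of DMSO wells and -100% = zero luminescence signal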
# HSF1 activator: HSF-1 activators, primary screen, NIH3T3-HGL cells, MG132 stress, luminescence, single point; NIH3T3-HGL HSF-1 luciferase reporter, 8 h; 100% = twice DMSO control signal; activation, % at 9 µM; hit rate 1.7% among 300,000;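 active = mean replicate activation of at least 50% with a set share of replicates each reaching 50%; inconclusive = only one of those two conditions met; inactive = mean below 50% and too few replicates reaching it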;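 also: 0% = median of the neutral control wells and 100% = twice that signal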
# TWEAK-Fn14 inh: inhibitors of TWEAK-Fn14 signaling, primary screen, luciferase reporter cells, uHTS; TWEAK-stimulated Fn14 reporter cells, luciferase luminescence, 8 h; inhibition, % at 10 µM; hit rate 2% among 360,000; AID 1159606, 2016; in the data active = inhibition above about 50%
# * marks the source's active call; other numbers are inactive results; u = inconclusive; x = no result shown.
SMILES,LMP1 NFkB inh,TROY NFkB inh,HSP90 refold inh,HSF1 inhib,HSF1 activator,TWEAK-Fn14 inh
CC(=O)OC1C(=O)OCC23CCC4(C)OC4C2OC2CC(OC(=O)C=CC=CC(=O)OCCC1C)C3(C)C21CO1 (stereo not drawn),81*,84*,x,92*,92*,99*
O=[N+]([O-])c1ccc(NC2CCCC2)c2ccncc12,9,-2,-4,-10,-6,26
COC(=O)C1=C(c2ccc(OCc3ccccc3)cc2)C[C@@H]2CC[C@H]1N2C(=O)NCCc1ccc(F)cc1,6,16,x,x,x,27
COc1cc(OC)c(OC)cc1/C=C1\C(=O)NC(=O)N(Cc2ccccc2)C1=O,-6,55*,3,0,-13,8
CC(=O)OC1CC(OC2C(O)CC(OC3C(O)CC(OC4CCC5(C)C(CCC6C5CCC5(C)C(C7=CC(=O)OC7)CCC65O)C4)OC3C)OC2C)OC(C)C1OC1OC(CO)C(O)C(O)C1O (stereo not drawn),76*,43,x,x,x,80*
C=CCn1c(O)c(C(CC)=NCc2ccco2)c(=O)[nH]c1=O,8,-10,-5,21,66*,22
Cc1nccc2c1[nH]c1ccc(Br)cc12,-8,-6,x,0,2,-13
COC(=O)C(O)(c1c(C)[nH]n(-c2ccccc2)c1=O)C(F)(F)F (stereo not drawn),2,-44,3,8,2,2
c1ccc(CN2COC3CCCCCC32)cc1 (stereo not drawn),x,55*,x,x,x,4
COc1cc2c(c(OC)c1OC)-c1ccc(SC)c(=O)cc1C(NC(C)=O)CC2 (stereo not drawn),1,6,x,x,x,48
Nc1c(C(=O)NCc2ccco2)c2nc3ccccc3nc2n1CCN1CCOCC1,13,1,-3,14,44,6
O=P1(N(CCCl)CCCl)NCCCO1 (stereo not drawn),85*,7,-2,-2,-5,3
COc1cc2c(cc1OC)-c1c3c(cc4c1[C@@H](C2)N(C)CC4)OCO3,-3,-60,0,0,6,-91
CCN1CCN(c2nc3ccccc3s2)CC1,-22,-25,2,12,45,-12
COC(=O)C1=C(c2ccc(OCc3ccccc3)cc2)C[C@@H]2CC[C@H]1N2C(=O)NC1CCN(Cc2ccccc2)CC1,-1,15,x,x,x,8
COc1ccc(Cn2c(N)c(C(=O)NCc3ccco3)c3nc4ccccc4nc32)cc1,-16,69*,12,17,37,43
CC(=O)OC[C@]12CCC(C)=C[C@H]1O[C@@H]1[C@H](O)[C@@H](OC(C)=O)[C@@]2(C)[C@]12CO2,74*,84*,x,x,x,98*
CCOC(=O)[C@]12Cc3cc(C)ccc3[C@H]1N(C1CCCCC1)C(=O)c1cc(OC)ccc12,x,54*,x,x,x,101*
COc1ccc(CC2NCC(O)C2OC(C)=O)cc1 (stereo not drawn),88*,88*,x,x,x,100*
O=C1CN=C(c2ccc[nH]2)c2cc(Cl)ccc2N1,57*,9,-1,6,38,44
O=C1NCN(c2ccccc2)C12CCN(C(c1cc3ccccc3o1)c1nnnn1C1CCCCC1)CC2 (stereo not drawn),x,14,x,x,x,35
O=C1NCN(c2ccccc2)C12CCN(C(c1ccccc1OC(F)(F)F)c1nnnn1-c1ccc3c(c1)OCCO3)CC2 (stereo not drawn),x,17,x,x,x,33
O=C(C1CCCN(c2nnc(-n3cccc3)s2)C1)N1CCC2(CC1)OCCO2 (stereo not drawn),11,x,-1,2,7,74*
